This is an account of results in the supplement of paper PMC11150407.

Each structure is given as a SMILES string. Among all 3,000 compounds or so, about 45 (2%) showed an effect of 50% or more. Shown is part of a subset that was picked to be rich in strong results.

The experiment deals with MOLM1 and UCSD/AML1 (averaged). The experiment can be described thus: cell viability relative to DMSO control (POC); higher = less growth inhibition. Conditions: 1 µM; 72 h. As for the experimental part:
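Primary viability screen in the 3q26 EVI1-high AML cell lines MOLM1 and UCSD/AML1, compounds at 1 uM for 72 h. ATP CellTiter-Glo read-out given as percent viable over DMSO control (POC), averaged over duplicates. This mapping covers the TimTec NDL-3000 natural derivative library, whose compounds are identified by TimTec catalogue codes (ST...).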
Take `CCOC(=O)C1=C(N)Oc2c(c(=O)oc3ccccc23)C1c1ccc(Cl)c(Cl)c1` (stereo not given): the cell viability (as a rule, a read-out of living cells in per cent, often relative to untreated cells) was found to be 37.7%.
With `CCOC(=O)C1=C(N)Oc2c(c(=O)oc3ccccc23)C1c1ccc(Cl)cc1Cl` (stereo not given) the figure was 104%; with `CC(=O)OC1CCC2(C)C3CCC4(C)C(CC[C@]4(OC(C)=O)C(C)OC(C)=O)C3CC[C@H]2C1` (stereo not given in full), 109%.
The result for `COCCOC(=O)c1c(C)n(Cc2ccccc2Cl)c2ccc(O)cc12` reads 106%; that for `CN1C(=O)C(=Cc2ccc3c(c2)OCO3)C(=O)N(C)C1=O`, 111%; that for `Cc1ccc(C(c2c(O)c3ccccc3oc2=O)c2c(O)c3ccccc3oc2=O)cc1`, 102%.
With `CCOC(=O)C1=C(N)Oc2c(c(=O)oc3ccccc23)C1c1ccc(Br)cc1` (stereo not given) the figure was 93%; with `O.O.OCC1CCCN2CCCCC12.[Cl][Cu][Cl]` (stereo not given), 110%.
As to `OCC1N2CCC(CC2)C1(O)O` (stereo not given), the cell viability was determined as 32.3%.
The result for `CCOC(=O)C1=C(N)Oc2c(c(=O)oc3ccccc23)C1c1cccc(Br)c1` (stereo not given) reads 103%.
